Results from PubChem BioAssay (EPA / NIEHS).
Inconclusive results are not listed. Calls of active or inactive are those of the source. The calls were made as follows, unless noted: active = hit-call score of the fitted dose curve at least 0.9, where 1 is the maximum; inactive = score below 0.9.

What was measured:
[1] = target: Hepatocyte nuclear factor 4-alpha (Homo sapiens) (UniProt P41235); assay: ATG_HNF4a_TRANS: Attagene TRANS-FACTORIAL HepG2 Assay for human Hepatocyte Nuclear Factor 4 alpha (HNF4a) (AID 2282982; active = hit-call score of the fitted dose curve at least 0.9, where 1 is the maximum); settings: HepG2 HNF4a transactivation reporter, mRNA readout
Sequence of Hepatocyte nuclear factor 4-alpha (Homo sapiens) (P41235 whole entry, looked up, the tested form may be a part): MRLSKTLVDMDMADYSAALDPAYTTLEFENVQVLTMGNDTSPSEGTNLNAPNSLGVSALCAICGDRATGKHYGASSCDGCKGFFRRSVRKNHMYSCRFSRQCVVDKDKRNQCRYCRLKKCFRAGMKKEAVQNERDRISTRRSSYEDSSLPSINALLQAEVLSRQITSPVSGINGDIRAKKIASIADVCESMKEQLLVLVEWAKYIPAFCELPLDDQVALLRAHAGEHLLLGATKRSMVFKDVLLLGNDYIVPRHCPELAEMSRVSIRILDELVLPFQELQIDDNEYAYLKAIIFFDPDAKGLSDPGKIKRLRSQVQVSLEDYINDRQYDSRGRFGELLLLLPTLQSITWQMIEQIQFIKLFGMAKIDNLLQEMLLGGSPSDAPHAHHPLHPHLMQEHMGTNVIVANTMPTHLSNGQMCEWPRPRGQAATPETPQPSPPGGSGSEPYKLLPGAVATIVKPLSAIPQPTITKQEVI
Method in brief: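 Activity of an exogenous HNF4a–Gal4 fusion scored as induced GAL4-UAS reporter transcripts after 24 h chemical exposure of transfected human HepG2 cells. Read-out via RT-PCR with 6-FAM labelling and capillary electrophoresis; rise over DMSO baseline.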

[2] = target: Nuclear receptor subfamily 4 group A member 2 (Homo sapiens) (UniProt P43354); assay: ATG_NURR1_TRANS: Attagene TRANS-FACTORIAL HepG2 Assay for human Nuclear Receptor Related Protein 1 (NURR1) (AID 2282985; active = hit-call score of the fitted dose curve at least 0.9, where 1 is the maximum); settings: HepG2 Attagene TRANS reporter, mRNA readout
Sequence of Nuclear receptor subfamily 4 group A member 2 (Homo sapiens) (P43354 whole entry, looked up, the tested form may be a part): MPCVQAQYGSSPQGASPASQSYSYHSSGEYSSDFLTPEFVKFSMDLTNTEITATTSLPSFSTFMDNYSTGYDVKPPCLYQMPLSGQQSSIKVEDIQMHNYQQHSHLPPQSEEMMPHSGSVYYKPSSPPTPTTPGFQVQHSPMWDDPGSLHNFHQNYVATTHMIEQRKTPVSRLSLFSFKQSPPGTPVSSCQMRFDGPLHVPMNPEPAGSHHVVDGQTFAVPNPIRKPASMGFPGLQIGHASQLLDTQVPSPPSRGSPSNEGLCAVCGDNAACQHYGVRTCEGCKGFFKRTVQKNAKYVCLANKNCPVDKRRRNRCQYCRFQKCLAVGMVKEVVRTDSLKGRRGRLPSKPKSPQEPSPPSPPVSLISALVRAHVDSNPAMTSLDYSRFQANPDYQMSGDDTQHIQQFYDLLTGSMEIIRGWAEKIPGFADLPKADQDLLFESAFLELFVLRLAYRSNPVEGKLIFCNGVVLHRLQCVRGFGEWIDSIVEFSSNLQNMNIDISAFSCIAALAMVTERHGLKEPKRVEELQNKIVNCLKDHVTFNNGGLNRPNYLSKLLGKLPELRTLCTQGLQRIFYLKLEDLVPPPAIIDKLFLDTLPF
Method in brief: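 Reporter transcript induction, measured by RT-PCR with fluorescent labelling, HpaI digestion and capillary electrophoresis, after 24 hr dosing of human HepG2 cells transiently expressing an exogenous NR-Gal4 fusion with GAL4-UAS-driven reporters; DMSO as baseline.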

[3] = target: Transcriptional activator Myb (Homo sapiens) (UniProt P10242); assay: ATG_Myb_CIS: Attagene CIS-FACTORIAL HepG2 Assay for human Myeloblastosis (Myb) Proto-Oncogene Transcription Factor (AID 2282986); settings: HepG2 Attagene CIS-FACTORIAL Myb reporter transcription; actives raise or lower the signal
Sequence of Transcriptional activator Myb (Homo sapiens) (P10242 whole entry, looked up): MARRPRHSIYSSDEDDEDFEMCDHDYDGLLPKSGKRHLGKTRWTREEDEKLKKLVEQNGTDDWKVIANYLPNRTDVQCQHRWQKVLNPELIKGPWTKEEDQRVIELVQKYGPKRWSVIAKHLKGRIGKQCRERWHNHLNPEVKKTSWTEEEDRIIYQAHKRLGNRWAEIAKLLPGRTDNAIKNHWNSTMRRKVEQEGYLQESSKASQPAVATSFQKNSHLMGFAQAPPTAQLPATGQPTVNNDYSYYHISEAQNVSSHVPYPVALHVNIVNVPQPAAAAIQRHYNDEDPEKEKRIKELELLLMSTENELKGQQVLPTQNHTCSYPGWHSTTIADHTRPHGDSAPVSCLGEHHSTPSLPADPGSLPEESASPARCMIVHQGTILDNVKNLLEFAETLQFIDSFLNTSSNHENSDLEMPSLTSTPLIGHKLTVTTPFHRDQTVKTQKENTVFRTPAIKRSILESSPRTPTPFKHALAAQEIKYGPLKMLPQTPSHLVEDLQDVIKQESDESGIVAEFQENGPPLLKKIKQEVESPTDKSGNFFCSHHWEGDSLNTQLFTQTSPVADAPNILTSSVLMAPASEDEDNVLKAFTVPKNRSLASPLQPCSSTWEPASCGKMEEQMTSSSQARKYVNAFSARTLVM
Method in brief: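 After 24 h of compound dosing, total RNA from transfected HepG2 cells is reverse-transcribed and the reporter sequences amplified, labeled and separated by capillary electrophoresis. Values come from bidirectional fitting against DMSO.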

[4] = target: Nuclear respiratory factor 1 (Homo sapiens) (UniProt Q16656); assay: ATG_NRF1_CIS: Attagene CIS-FACTORIAL HepG2 Assay for human Nuclear Respiratory Factor 1 (NRF1) Orphan Gene (AID 2282987); settings: HepG2 NRF1 cis-element reporter, Attagene multiplex; actives raise or lower the signal
Sequence of Nuclear respiratory factor 1 (Homo sapiens) (Q16656 whole entry, looked up): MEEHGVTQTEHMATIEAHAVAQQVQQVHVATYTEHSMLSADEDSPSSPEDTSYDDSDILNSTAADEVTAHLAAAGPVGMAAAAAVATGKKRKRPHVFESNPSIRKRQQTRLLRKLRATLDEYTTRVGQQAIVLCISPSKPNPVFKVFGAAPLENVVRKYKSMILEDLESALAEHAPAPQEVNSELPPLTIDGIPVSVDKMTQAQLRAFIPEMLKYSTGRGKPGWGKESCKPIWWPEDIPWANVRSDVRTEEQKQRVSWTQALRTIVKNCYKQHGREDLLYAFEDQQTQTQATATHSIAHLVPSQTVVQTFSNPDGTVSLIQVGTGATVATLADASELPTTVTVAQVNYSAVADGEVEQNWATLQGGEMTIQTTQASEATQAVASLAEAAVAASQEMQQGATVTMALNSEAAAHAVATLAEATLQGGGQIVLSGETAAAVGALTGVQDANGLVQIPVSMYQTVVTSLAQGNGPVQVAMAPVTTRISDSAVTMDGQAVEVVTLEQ
Method in brief: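 Measured: fluorescent reporter-specific RT-PCR products from transfected HepG2 cells, separated by capillary electrophoresis. Exposure lasted 24 h. Analysis used bidirectional curve fitting with DMSO as negative control.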

[5] = ATG_NFI_CIS: Attagene CIS-FACTORIAL HepG2 Assay for human Nuclear Factor I (NFI) (AID 2282989); settings: HepG2 cis-regulatory reporter, NFI response element transcription; actives raise or lower the signal
Method in brief: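 HepG2, transient MRTU, 24 h exposure; RNA→cDNA→PCR→FAM label→HpaI→CE fluorescence. Bidirectional fit, DMSO = baseline.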

[6] = target: Myc proto-oncogene protein (Homo sapiens) (UniProt P01106); assay: ATG_Myc_CIS: Attagene CIS-FACTORIAL HepG2 Assay for human Myelocytomatosis (Myc) Proto-Oncogene Transcription Factor (AID 2282990); settings: HepG2, Attagene cis-reporter transcription factor activity; actives raise or lower the signal
Sequence of Myc proto-oncogene protein (Homo sapiens) (P01106 whole entry, looked up, the tested form may be a part): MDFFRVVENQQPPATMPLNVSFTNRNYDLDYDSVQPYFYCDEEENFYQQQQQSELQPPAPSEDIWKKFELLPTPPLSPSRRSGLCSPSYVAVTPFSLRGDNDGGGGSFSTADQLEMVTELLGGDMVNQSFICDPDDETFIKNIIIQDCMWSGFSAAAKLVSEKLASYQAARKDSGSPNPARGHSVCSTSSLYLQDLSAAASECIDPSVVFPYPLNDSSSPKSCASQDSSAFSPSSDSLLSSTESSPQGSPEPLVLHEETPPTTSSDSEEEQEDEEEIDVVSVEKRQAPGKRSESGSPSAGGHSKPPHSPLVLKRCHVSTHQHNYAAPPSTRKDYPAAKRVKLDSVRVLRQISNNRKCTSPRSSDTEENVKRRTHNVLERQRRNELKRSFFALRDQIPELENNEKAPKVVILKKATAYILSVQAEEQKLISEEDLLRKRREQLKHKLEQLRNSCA
Method in brief: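 After 24 h chemical treatment of HepG2 cells carrying multiplexed cis-regulated reporter constructs, reporter transcripts quantified by RT-PCR and capillary electrophoresis of fluorescent fragments. Gain or loss fitted against DMSO baseline.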

[7] = ATG_NF_kB_CIS: Attagene CIS-FACTORIAL HepG2 Assay for human Nuclear Factor Kappa B (NF-kB) (AID 2282991); settings: HepG2 Attagene cis-factorial NF-kB reporter mRNA; actives raise or lower the signal
Method in brief: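 Fluorescence of labelled RT-PCR products separated by capillary electrophoresis gives reporter mRNA levels from transfected HepG2 cells exposed 24 h; values are fitted in both directions relative to DMSO.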

[8] = ATG_NRF2_ARE_CIS: Attagene CIS-FACTORIAL HepG2 Assay for human Nuclear Factor Erythroid 2 Related Factor 2 (NFR2) response to Antioxidant Response Elements (ARE) (AID 2282992); settings: HepG2 Attagene ARE/NRF2 reporter, transcription factor activity; actives raise or lower the signal
Method in brief: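 Endogenous transcription factor activity read out as reporter transcript levels (RT-PCR plus capillary electrophoresis, fluorescence) in transiently transfected HepG2 cells. Measured at 24 h after dosing; gain or loss of signal fitted versus DMSO.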

[9] = ATG_Oct_MLP_CIS: Attagene CIS-FACTORIAL HepG2 Assay for human Octamer-Binding Transcription Factor (Oct) (AID 2282993); settings: HepG2 Attagene cis-factorial Oct reporter, mRNA; actives raise or lower the signal
Method in brief: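 Multiplexed cis-reporter assay in human liver HepG2 cells, 24 h incubation. Reporter RNA amplified and labelled, then resolved by capillary electrophoresis; DMSO serves as negative control and baseline.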

[10] = target: Cellular tumor antigen p53 (Homo sapiens) (UniProt P04637); assay: ATG_p53_CIS: Attagene CIS-FACTORIAL HepG2 Assay for human p53 Transcription Factor (AID 2282994); settings: HepG2 p53 cis-element reporter, Attagene mRNA; actives raise or lower the signal
Sequence of Cellular tumor antigen p53 (Homo sapiens) (P04637 whole entry, looked up): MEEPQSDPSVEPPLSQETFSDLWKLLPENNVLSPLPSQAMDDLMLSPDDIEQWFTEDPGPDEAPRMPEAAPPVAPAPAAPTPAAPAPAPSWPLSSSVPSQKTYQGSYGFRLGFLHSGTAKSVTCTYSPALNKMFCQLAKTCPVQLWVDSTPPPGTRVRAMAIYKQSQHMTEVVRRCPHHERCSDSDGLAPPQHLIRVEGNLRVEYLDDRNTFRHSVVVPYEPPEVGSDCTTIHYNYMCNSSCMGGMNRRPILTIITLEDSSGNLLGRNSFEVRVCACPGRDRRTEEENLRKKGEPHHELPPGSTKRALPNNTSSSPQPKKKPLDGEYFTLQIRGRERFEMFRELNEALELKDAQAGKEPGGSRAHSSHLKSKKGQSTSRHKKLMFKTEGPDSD
Method in brief: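 Endogenous p53 activity read in transiently transfected HepG2 from a cis-element-driven reporter transcript after 24 h exposure. RNA reverse-transcribed, PCR-amplified, fluorescently labelled and sized by capillary electrophoresis; gain or loss fitted against DMSO baseline.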

[11] = target: human Peroxisome Proliferator-activated Receptor alpha (PPARa), PPARA (gene 5465) (UniProt Q07869); assay: ATG_PPARa_TRANS: Attagene TRANS-FACTORIAL HepG2 Assay for human Peroxisome Proliferator-activated Receptor alpha (PPARa) (AID 2283001; active = hit-call score of the fitted dose curve at least 0.9, where 1 is the maximum;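 as to AC50: potency for gain of reporter signal over DMSO so agonist or activator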)
Sequence of human Peroxisome Proliferator-activated Receptor alpha (PPARa), PPARA (gene 5465) (Q07869 whole entry, looked up, the tested form may be a part): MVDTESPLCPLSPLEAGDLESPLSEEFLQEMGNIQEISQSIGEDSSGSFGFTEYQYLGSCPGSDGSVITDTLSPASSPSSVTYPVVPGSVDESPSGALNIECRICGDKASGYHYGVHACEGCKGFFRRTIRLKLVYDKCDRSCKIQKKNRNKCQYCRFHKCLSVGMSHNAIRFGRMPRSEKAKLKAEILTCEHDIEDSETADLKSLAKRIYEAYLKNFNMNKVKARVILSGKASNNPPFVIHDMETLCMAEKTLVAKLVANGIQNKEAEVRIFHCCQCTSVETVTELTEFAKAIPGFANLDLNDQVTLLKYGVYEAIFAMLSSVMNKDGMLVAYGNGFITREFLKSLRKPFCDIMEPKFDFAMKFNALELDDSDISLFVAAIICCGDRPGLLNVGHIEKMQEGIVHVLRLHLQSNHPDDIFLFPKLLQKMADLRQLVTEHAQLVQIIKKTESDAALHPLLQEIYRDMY
Method in brief: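 Reporter transcripts quantified by RT-PCR plus capillary electrophoresis after 24 h treatment, fitted upward relative to DMSO. Cells: human HepG2 transiently carrying multiple GAL4-UAS reporter units driven by NR-Gal4 chimeras.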

[12] = ATG_M_06_TRANS: Attagene TRANS-FACTORIAL HepG2 Assay for M06 Transcription Factor (Internal Marker) (AID 2282983; active = hit-call score of the fitted dose curve at least 0.9, where 1 is the maximum); settings: HepG2 Attagene TRANS M06 internal marker reporter
Method in brief: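 Human liver HepG2 cells bearing transiently transfected chimeric NR-GAL4 reporter units were treated with chemicals for 24 h. Total RNA was reverse-transcribed, reporter sequences amplified and labelled, then quantified by capillary electrophoresis. Activity was fitted upward relative to DMSO.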

[13] = target: human Retinoic Acid Receptor beta (RARb), RARB (gene 5915) (UniProt P10826); assay: ATG_RARb_TRANS: Attagene TRANS-FACTORIAL HepG2 Assay for human Retinoic Acid Receptor beta (AID 2283004; active = hit-call score of the fitted dose curve at least 0.9, where 1 is the maximum)
Sequence of human Retinoic Acid Receptor beta (RARb), RARB (gene 5915) (P10826 whole entry, looked up, the tested form may be a part): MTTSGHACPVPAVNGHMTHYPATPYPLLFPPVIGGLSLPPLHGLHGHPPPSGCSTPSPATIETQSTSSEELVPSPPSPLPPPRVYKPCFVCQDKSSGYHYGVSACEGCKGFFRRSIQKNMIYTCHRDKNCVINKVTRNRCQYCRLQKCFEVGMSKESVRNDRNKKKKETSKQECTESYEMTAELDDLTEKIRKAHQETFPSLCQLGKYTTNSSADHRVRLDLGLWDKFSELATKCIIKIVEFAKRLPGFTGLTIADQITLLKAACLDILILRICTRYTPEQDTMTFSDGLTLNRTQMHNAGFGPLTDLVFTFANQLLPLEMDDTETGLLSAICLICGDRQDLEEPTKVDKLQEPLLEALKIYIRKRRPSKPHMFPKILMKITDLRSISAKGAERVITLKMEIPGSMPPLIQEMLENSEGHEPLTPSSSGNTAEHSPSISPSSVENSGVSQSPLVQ
Method in brief: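 HepG2, transient MRTU transfection, NR–Gal4 chimera, 24 h treatment; RT-PCR plus CE fluorescence detection of reporter mRNA; gain of signal vs DMSO.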

[14] = ATG_M_32_TRANS: Attagene TRANS-FACTORIAL HepG2 Assay for M32 Transcription Factor (Internal Marker) (AID 2282984; active = hit-call score of the fitted dose curve at least 0.9, where 1 is the maximum;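 also: transcript level of a background control reporter unit measured by RT-PCR and capillary electrophoresis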); settings: HepG2 Attagene TRANS M32 internal marker reporter
Method in brief: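 Internal background reporter in transfected HepG2: after 24 h chemical exposure, RNA reverse-transcribed, reporter cDNA amplified, fluorescently labelled and HpaI-cut, then sized by capillary electrophoresis. Gain of signal fitted against DMSO control.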

[15] = target: human Peroxisome Proliferator-activated Receptor delta (PPARd), PPARD (gene 5467) (UniProt Q03181); assay: ATG_PPARd_TRANS: Attagene TRANS-FACTORIAL HepG2 Assay for human Peroxisome Proliferator-activated Receptor delta (PPARd) (AID 2283002; active = hit-call score of the fitted dose curve at least 0.9, where 1 is the maximum)
Sequence of human Peroxisome Proliferator-activated Receptor delta (PPARd), PPARD (gene 5467) (Q03181 whole entry, looked up, the tested form may be a part): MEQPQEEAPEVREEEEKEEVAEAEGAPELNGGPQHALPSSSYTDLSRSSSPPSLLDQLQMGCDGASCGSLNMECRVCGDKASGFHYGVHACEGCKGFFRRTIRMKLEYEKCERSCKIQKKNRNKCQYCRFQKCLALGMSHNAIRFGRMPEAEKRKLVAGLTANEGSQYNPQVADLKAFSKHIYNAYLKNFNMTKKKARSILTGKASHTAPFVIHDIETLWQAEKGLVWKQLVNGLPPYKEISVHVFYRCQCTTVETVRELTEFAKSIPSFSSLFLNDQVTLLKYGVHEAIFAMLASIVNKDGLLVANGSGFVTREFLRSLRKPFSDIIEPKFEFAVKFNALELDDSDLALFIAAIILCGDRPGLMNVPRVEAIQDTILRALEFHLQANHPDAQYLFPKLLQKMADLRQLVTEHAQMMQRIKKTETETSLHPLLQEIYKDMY
Method in brief: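 Read-out is induced reporter mRNA, quantified by RT-PCR with fluorescent labelling and capillary electrophoresis after 24 h dosing. Cells are HepG2 transiently carrying multiple GAL4-UAS reporter units driven by exogenous NR-GAL4 chimeras; DMSO serves as baseline.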

[16] = BSK_3C_TissueFactor: BioMAP Diversity Plus: 3C Assay for Tissue Factor Biomarker Activity (AID 2282997); settings: BioMAP 3C HUVEC, tissue factor biomarker readout; actives raise or lower the signal
Method in brief: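 Cells used were primary human umbilical vein endothelial cells. They were dosed with chemical, and after 24 h Tissue Factor was quantified by ELISA. Curves were fitted bidirectionally with DMSO as baseline.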

[17] = BSK_3C_uPAR: BioMAP Diversity Plus: 3C Assay for Urokinase-type plasminogen activator receptor (uPAR) Biomarker Activity (AID 2282998); settings: BioMAP 3C HUVEC, uPAR biomarker ELISA; actives raise or lower the signal
Method in brief: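 Dose primary human umbilical vein endothelial cells, incubate 24 h, measure cell-surface uPAR by ELISA, then fit the signal in both directions against the DMSO negative control.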

[18] = BSK_4H_Eotaxin3: BioMAP Diversity Plus: 4H Assay for Eotaxin 3 Biomarker Activity (AID 2283000); settings: primary human endothelial cells (HUVEC); actives raise or lower the signal
Method in brief: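 Endothelial primary cells (human umbilical vein) exposed to compound for 24 h. ELISA detection of Eotaxin-3.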

[19] = read-out: Intercellular Adhesion Molecule 1 (ICAM1), ICAM1 (gene 3383); assay: BSK_3C_ICAM1: BioMAP Diversity Plus: 3C Assay for Intercellular Adhesion Molecule 1 (ICAM1) Biomarker Activity (AID 2283003); settings: primary human endothelial cells (HUVEC); actives raise or lower the signal
Method in brief: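 ELISA readout of ICAM1 in human umbilical vein endothelial cells in the 3C system, taken 24 h post-dose. Gain or loss of signal versus DMSO was fitted in both directions, with SRB total-protein staining run in parallel.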

[20] = BSK_3C_VCAM1: BioMAP Diversity Plus: 3C Assay for Vascular cell adhesion molecule 1 (VCAM1) Biomarker Activity (AID 2282999); settings: BioMAP 3C HUVEC, VCAM1 ELISA, cytokine-stimulated; actives raise or lower the signal
Method in brief: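 Activity fitted in both directions relative to DMSO, with ELISA measurement of the surface marker on primary HUVEC (3C) at 24 h post-treatment; parallel SRB staining (0.1% SRB, TCA-fixed, 560 nm) flagged overt cytotoxicity.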

Measured: AC50

CCCCCCCCBr
inactive: [1] | [2] | [3] | [4] | [5] | [6] | [7] | [8] | [9] | [10] | [11]

C=CC(F)(C(F)(F)F)C(F)(F)C(F)(F)F (centres undefined)
inactive: [1] | [12] | [3] | [4] | [5] | [6] | [7] | [8] | [9] | [13]

C=CC(=O)[O][Sn]([CH2]CCC)([CH2]CCC)[CH2]CCC
active: [2] 0.00109 µM | [5] 0.179 µM | [9] 0.348 µM | [11] 0.599 µM
inactive: [1] | [14] | [3] | [4] | [6] | [7] | [15]

CC(F)(F)CC(F)(F)F
inactive: [1] | [12] | [3] | [4] | [5] | [6] | [7] | [9] | [10] | [15]

CCCCOC(=O)COC(=O)c1ccccc1C(=O)OCCCC
not listed: [4] | [7] | [12] | [13] | [14] | [15] | [20]
inactive: all other assays above

Cc1cc(Cl)ccc1O
inactive: [1] | [3] | [4] | [5] | [6] | [7] | [9] | [10] | [11]
active: [8] 37.1 µM

CCOP(=S)(OCC)OP(=S)(OCC)OCC
active: [17] 34 µM | [18] 35.6 µM | [19] 36.8 µM
not listed: [7] | [11] | [12] | [13] | [15] | [20]
inactive: all other assays above

CCCCCCCCCCBr
active: [8] 68.6 µM
inactive: [1] | [14] | [2] | [3] | [4] | [5] | [7] | [9] | [11]

O=[N+]([O-])c1c2ccccc2cc2ccccc12
inactive: [1] | [12] | [3] | [4] | [5] | [6] | [9] | [10]
active: [8] 5 µM

OC(Cc1ccccc1Cl)(Cn1cncn1)C1(Cl)CC1 (centres undefined)
active: [10] 30 µM | [17] 16.5 µM
not listed: [8] | [11] | [12] | [15]
inactive: all other assays above

[F][Sn]([c]1ccccc1)([c]1ccccc1)[c]1ccccc1
active: [2] 0.00363 µM | [3] 2.24 µM | [4] 0.294 µM | [5] 0.312 µM | [6] 2.12 µM | [7] 0.685 µM | [9] 0.335 µM | [10] 0.316 µM
inactive: [1] | [8]
